{"source": "PubChem BioAssay (NCATS)", "note": "Results filed as inconclusive are left out. The source made the active and inactive calls. The call rests on the fitted dose curve; in most records, active means well fitted curve in the direction sought with a large enough effect; inconclusive means small, poorly fitted or top-dose-only effect, or another doubt; inactive means no such curve, though single readings can be large; an effect the other way counts as inactive or inconclusive.", "data": [{"tested_on": "not listed separately", "test": "qHTS for Inhibitors of Ubiquitin-specific Protease USP2a Using CHOP2 as the Reporter: K633 Counterscreen (AID 652168); further: % of control where 0% means no effect", "details": "No-enzyme DiUb K48 IQF substrate fluorescence interference, kinetic; series mostly up to 57.5 µM; activity change, negative = inhibition: at the top concentration", "how_it_was_run": "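Cell-free interference counterscreen without USP2a: compounds pinned into enzyme-free buffer (20 mM Tris pH 8, 2 mM beta-mercaptoethanol, 0.05% Chaps), then DiUb K48-4IQF substrate added (100 nM stock); fluorescence read kinetically, Ex 525/Em 598.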", "values": [{"smiles": "O=C1CC(c2ccccc2)Cc2[nH]c(=O)c(-c3nc(-c4ccc(F)cc4)cs3)cc21", "note": "(configuration not stated)", "activity change, negative = inhibition": "-25.1% (inactive)"}, {"smiles": "O=C(Nc1nc(-c2ccccc2)cs1)c1ccncc1NS(=O)(=O)c1ccc(N2CCCC2=O)cc1", "activity change, negative = inhibition": "-14.5% (inactive)"}, {"smiles": "O=C(Nc1nc(-c2ccccc2)cs1)c1ccncc1NS(=O)(=O)c1cccnc1", "activity change, negative = inhibition": "-7.06% (inactive)"}, {"smiles": "COc1cccc(NC(=O)c2cc(-c3ccc(C)c(C)c3)nc3ccccc23)c1", "activity change, negative = inhibition": "-13.2% (inactive)"}, {"smiles": "O=c1[nH]c(CCl)nc2sc3c(c12)CCCC3", "activity change, negative = inhibition": "-2.42% (inactive)"}, {"smiles": "CCOC(=O)c1csc(NC(=O)c2ccncc2NS(=O)(=O)c2ccc(C)cc2)n1", "activity change, negative = inhibition": "-4.94% (inactive)"}, {"smiles": "O=C(Nc1nc(-c2ccccc2)cs1)c1ccccc1S(=O)(=O)Nc1nccs1", "activity change, negative = inhibition": "-23.4% (inactive)"}, {"smiles": "Cc1ccc(S(=O)(=O)Nc2cc(C)ccc2C(=O)Nc2nc(-c3ccccc3)cs2)cc1", "activity change, negative = inhibition": "-13% (inactive)"}, {"smiles": "Cc1ccc(S(=O)(=O)Nc2ccncc2C(=O)Nc2nc(-c3ccccc3)cs2)cc1", "activity change, negative = inhibition": "13.9% (inactive)"}, {"smiles": "COc1ccc(NS(=O)(=O)c2ccc(C)cc2)c(C(=O)Nc2nc(-c3ccccc3)cs2)c1", "activity change, negative = inhibition": "-14.9% (inactive)"}, {"smiles": "Cc1ccc(S(=O)(=O)Nc2cc(Br)ccc2C(=O)Nc2nc(-c3ccccc3)cs2)cc1", "activity change, negative = inhibition": "-8.04% (inactive)"}, {"smiles": "Cc1ccc(-c2cc(C(=O)Nc3ccc(-c4noc(=O)[nH]4)cc3)c3ccccc3n2)cc1C", "activity change, negative = inhibition": "3.14% (inactive)"}, {"smiles": "N#Cc1cccc(S(=O)(=O)Nc2cnccc2C(=O)Nc2nc(-c3ccccc3)cs2)c1", "activity change, negative = inhibition": "-7.11% (inactive)"}, {"smiles": "Cc1ccc(S(=O)(=O)Nc2ccccc2C(=O)Nc2nccs2)cc1", "activity change, negative = inhibition": "-9.98% (inactive)"}, {"smiles": "O=C(Cc1nc2ccc(Cl)cc2[nH]1)Nc1ccc(S(=O)(=O)Nc2nccs2)cc1", "activity change, negative = inhibition": "-21.6% (inactive)"}, {"smiles": "O=S(=O)(Nc1nc(CN2CCOCC2)nc2sc3c(c12)CCC3)c1ccc2c(c1)OCCO2", "activity change, negative = inhibition": "-2.39% (inactive)"}, {"smiles": "Cc1ccc(S(=O)(=O)Nc2cc(F)c(F)cc2C(=O)Nc2nc(-c3ccccc3)cs2)cc1", "activity change, negative = inhibition": "-2.93% (inactive)"}, {"smiles": "Cc1noc(C)c1S(=O)(=O)Nc1cnccc1C(=O)Nc1nc(-c2ccccc2)cs1", "activity change, negative = inhibition": "-7.08% (inactive)"}, {"smiles": "Cc1ccc(-c2cc(C(=O)N3CCCCC3)c3ccccc3n2)cc1C", "activity change, negative = inhibition": "-24.6% (inactive)"}]}, {"tested_on": "not listed separately", "test": "qHTS for Inhibitors of Ubiquitin-specific Protease USP2a Using CHOP2 as the Reporter: Cytotox Assay (AID 652170); further: nearly all actives have a fitted effect of over 70% in size; further: potency means the concentration at half of the fitted maximal effect;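 on activity change, negative = cytotoxicity: plate controls were DMSO-treated cells for no effect and wells without cells for full effect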", "details": "HCT116 viability, CellTiter-Glo luminescence, 72 h; series mostly up to 46.1 µM; activity change, negative = cytotoxicity: at the top concentration", "how_it_was_run": "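HCT116 human colon cancer cells, 600 per well in DMEM with 10% FBS, exposed to compounds for 72 hr at 37 deg C. ATP measured by CellTiter-Glo luminescence, normalized to DMSO cells and no-cell background.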", "values": [{"smiles": "Cc1ccc(-c2cc(C(=O)Nc3ccccc3Cl)c3ccccc3n2)cc1C", "activity change, negative = cytotoxicity": "0.661% (inactive)"}, {"smiles": "COc1ccc(C(=O)Nc2nc(-c3ccccc3)cs2)cc1NS(=O)(=O)c1ccc(C)cc1", "activity change, negative = cytotoxicity": "-19.1% (inactive)"}, {"smiles": "COc1ccc(Cl)cc1C(=O)Nc1nc(-c2ccccc2)cs1", "activity change, negative = cytotoxicity": "10.5% (inactive)"}, {"smiles": "COc1ccccc1C(=O)Nc1nc(-c2ccccc2)cs1", "activity change, negative = cytotoxicity": "8.16% (inactive)"}, {"smiles": "Cc1ccc(S(=O)(=O)Nc2cc(C(=O)Nc3nc(-c4ccccc4)cs3)ccn2)cc1", "activity change, negative = cytotoxicity": "7.9% (inactive)"}, {"smiles": "Cc1ccc(-c2cc(C(=O)Nc3ccc(S(N)(=O)=O)cc3)c3ccccc3n2)cc1C", "activity change, negative = cytotoxicity": "-22.4% (inactive)"}, {"smiles": "COc1c(NS(=O)(=O)c2ccc(C)cc2)cccc1C(=O)Nc1nc(-c2ccccc2)cs1", "Potency": "1.48 µM (active)"}, {"smiles": "Cc1ccc(-c2cc(C(=O)N(C)c3ccccc3)c3ccccc3n2)cc1C", "activity change, negative = cytotoxicity": "-2.35% (inactive)"}, {"smiles": "Cc1ccc(S(=O)(=O)Nc2ccccc2C(=O)Nc2cccc(-c3ccccc3)c2)cc1", "Potency": "16.6 µM (active)"}, {"smiles": "Cc1ccc(-c2cc(C(=O)Nc3ccn[nH]3)c3ccccc3n2)cc1C", "activity change, negative = cytotoxicity": "-14.9% (inactive)"}, {"smiles": "CC(C)Oc1ccccc1C(=O)Nc1nc(-c2ccccc2)cs1", "activity change, negative = cytotoxicity": "-17% (inactive)"}, {"smiles": "Cc1ccc(S(=O)(=O)Nc2ccccc2C(=O)Nc2ccc(-c3ccccc3)cc2)cc1", "Potency": "13.2 µM (active)"}, {"smiles": "Cc1ccc(S(=O)(=O)Nc2ccccc2C(=O)Nc2ncc(-c3ccccc3)s2)cc1", "Potency": "18.7 µM (active)"}, {"smiles": "Cc1ccc(-c2cc(C(=O)Nc3ncco3)c3ccccc3n2)cc1C", "Potency": "1.32 µM (active)"}, {"smiles": "Cc1ccc(-c2cc(C(=O)Nc3cccc4ccccc34)c3ccccc3n2)cc1C", "activity change, negative = cytotoxicity": "-23.2% (inactive)"}, {"smiles": "Cc1ccc(S(=O)(=O)Nc2ccc(F)cc2C(=O)Nc2nc(-c3ccccc3)cs2)cc1", "Potency": "14.8 µM (active)"}, {"smiles": "Cc1ccc(S(=O)(=O)Nc2cccc(C(=O)Nc3nc(-c4ccccc4)cs3)c2Cl)cc1", "Potency": "11.8 µM (active)"}, {"smiles": "COc1ccccc1NC(=O)c1cc(-c2ccc(C)c(C)c2)nc2ccccc12", "activity change, negative = cytotoxicity": "-5.2% (inactive)"}, {"smiles": "O=C(Nc1ccc(S(=O)(=O)Nc2nccs2)cc1)C1CCC2(CCC2)CC1", "activity change, negative = cytotoxicity": "-3.66% (inactive)"}, {"smiles": "Cc1ccc(-c2cc(C(=O)NCc3ccccc3)c3ccccc3n2)cc1C", "activity change, negative = cytotoxicity": "9.39% (inactive)"}]}, {"molecular_target": "Ubiquitin carboxyl-terminal hydrolase 2 (Homo sapiens) (UniProt O75604)", "sequence (O75604 whole entry, looked up)": "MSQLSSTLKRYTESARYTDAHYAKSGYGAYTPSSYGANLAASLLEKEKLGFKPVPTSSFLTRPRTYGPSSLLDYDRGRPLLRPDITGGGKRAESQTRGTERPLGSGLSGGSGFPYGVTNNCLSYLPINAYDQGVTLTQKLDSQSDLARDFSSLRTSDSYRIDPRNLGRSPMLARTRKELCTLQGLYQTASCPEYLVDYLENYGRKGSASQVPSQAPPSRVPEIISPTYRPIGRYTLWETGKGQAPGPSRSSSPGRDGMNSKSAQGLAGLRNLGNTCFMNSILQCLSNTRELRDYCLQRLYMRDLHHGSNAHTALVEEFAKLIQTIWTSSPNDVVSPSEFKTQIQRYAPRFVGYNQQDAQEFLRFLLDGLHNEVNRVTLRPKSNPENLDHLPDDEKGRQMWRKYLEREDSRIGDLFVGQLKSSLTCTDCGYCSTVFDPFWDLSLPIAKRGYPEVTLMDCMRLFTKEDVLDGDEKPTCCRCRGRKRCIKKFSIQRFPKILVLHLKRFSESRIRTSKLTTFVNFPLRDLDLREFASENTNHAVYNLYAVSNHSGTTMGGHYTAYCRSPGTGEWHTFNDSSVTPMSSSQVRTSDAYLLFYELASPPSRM", "test": "qHTS for Inhibitors of Ubiquitin-specific Protease USP2a Using CHOP2 as the Reporter: K484 Substrate (AID 652173);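 further: cleavage of internally quenched K48 di-ubiquitin substrate measured as rising fluorescence over time; nearly all actives have a fitted effect of over 70% in size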; further: potency means the concentration at half of the fitted maximal effect", "details": "USP2 cleavage of DiUb K48 IQF substrate, fluorescence; series mostly up to 57.5 µM; activity change, negative = inhibition: at the top concentration", "how_it_was_run": "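USP2 (dispensed at 5 nM) was pinned with compounds, then DiUb K48 internally quenched fluorescent substrate (dispensed at 100 nM) was added. The buffer was 20 mM Tris pH 8, 2 mM beta-mercaptoethanol and 0.05% CHAPS. Cleavage was read kinetically as rising fluorescence, Ex 525/Em 598.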", "values": [{"smiles": "O=C1CC(c2ccccc2)Cc2[nH]c(=O)c(-c3nc(-c4ccc(F)cc4)cs3)cc21", "note": "(configuration not stated)", "Potency": "17.2 µM (active)"}, {"smiles": "COc1ccc(C(=O)Nc2nc(-c3ccccc3)cs2)cc1NS(=O)(=O)c1ccc(C)cc1", "Potency": "3.06 µM (active)"}, {"smiles": "O=C(Nc1nc(-c2ccccc2)cs1)c1ccncc1NS(=O)(=O)c1ccc(N2CCCC2=O)cc1", "Potency": "15.3 µM (active)"}, {"smiles": "O=C(Nc1nc(-c2ccccc2)cs1)c1ccncc1NS(=O)(=O)c1cccnc1", "Potency": "2.73 µM (active)"}, {"smiles": "COc1cccc(NC(=O)c2cc(-c3ccc(C)c(C)c3)nc3ccccc23)c1", "Potency": "9.68 µM (active)"}, {"smiles": "COc1ccc(Cl)cc1C(=O)Nc1nc(-c2ccccc2)cs1", "Potency": "9.68 µM (active)"}, {"smiles": "O=c1[nH]c(CCl)nc2sc3c(c12)CCCC3", "activity change, negative = inhibition": "-16.8% (inactive)"}, {"smiles": "Cc1ccc(S(=O)(=O)Nc2cc(C(=O)Nc3nc(-c4ccccc4)cs3)ccn2)cc1", "Potency": "6.85 µM (active)"}, {"smiles": "Cc1ccc(-c2cc(C(=O)N(C)c3ccccc3)c3ccccc3n2)cc1C", "Potency": "21.7 µM (active)"}, {"smiles": "CCOC(=O)c1csc(NC(=O)c2ccncc2NS(=O)(=O)c2ccc(C)cc2)n1", "Potency": "21.7 µM (active)"}, {"smiles": "Cc1ccc(S(=O)(=O)Nc2ccccc2C(=O)Nc2cccc(-c3ccccc3)c2)cc1", "Potency": "2.17 µM (active)"}, {"smiles": "O=C(Nc1nc(-c2ccccc2)cs1)c1ccccc1S(=O)(=O)Nc1nccs1", "Potency": "12.2 µM (active)"}, {"smiles": "Cc1ccc(-c2cc(C(=O)Nc3ccn[nH]3)c3ccccc3n2)cc1C", "Potency": "27.3 µM (active)"}, {"smiles": "CC(C)Oc1ccccc1C(=O)Nc1nc(-c2ccccc2)cs1", "Potency": "17.2 µM (active)"}, {"smiles": "Cc1ccc(S(=O)(=O)Nc2cc(C)ccc2C(=O)Nc2nc(-c3ccccc3)cs2)cc1", "Potency": "1.53 µM (active)"}, {"smiles": "Cc1ccc(S(=O)(=O)Nc2ccccc2C(=O)Nc2ccc(-c3ccccc3)cc2)cc1", "Potency": "2.43 µM (active)"}, {"smiles": "Cc1ccc(S(=O)(=O)Nc2ccncc2C(=O)Nc2nc(-c3ccccc3)cs2)cc1", "Potency": "4.85 µM (active)"}, {"smiles": "COc1ccc(NS(=O)(=O)c2ccc(C)cc2)c(C(=O)Nc2nc(-c3ccccc3)cs2)c1", "Potency": "2.73 µM (active)"}, {"smiles": "Cc1ccc(S(=O)(=O)Nc2cc(Br)ccc2C(=O)Nc2nc(-c3ccccc3)cs2)cc1", "Potency": "1.09 µM (active)"}, {"smiles": "Cc1ccc(S(=O)(=O)Nc2ccccc2C(=O)Nc2ncc(-c3ccccc3)s2)cc1", "Potency": "1.93 µM (active)"}, {"smiles": "Cc1ccc(-c2cc(C(=O)Nc3ccc(-c4noc(=O)[nH]4)cc3)c3ccccc3n2)cc1C", "Potency": "4.32 µM (active)"}, {"smiles": "N#Cc1cccc(S(=O)(=O)Nc2cnccc2C(=O)Nc2nc(-c3ccccc3)cs2)c1", "Potency": "2.17 µM (active)"}, {"smiles": "Cc1ccc(-c2cc(C(=O)Nc3ncco3)c3ccccc3n2)cc1C", "Potency": "3.06 µM (active)"}, {"smiles": "Cc1ccc(S(=O)(=O)Nc2ccccc2C(=O)Nc2nccs2)cc1", "Potency": "24.3 µM (active)"}, {"smiles": "Cc1ccc(-c2cc(C(=O)Nc3cccc4ccccc34)c3ccccc3n2)cc1C", "Potency": "17.2 µM (active)"}, {"smiles": "O=C(Cc1nc2ccc(Cl)cc2[nH]1)Nc1ccc(S(=O)(=O)Nc2nccs2)cc1", "Potency": "30.6 µM (active)"}, {"smiles": "Cc1ccc(S(=O)(=O)Nc2cccc(C(=O)Nc3nc(-c4ccccc4)cs3)c2Cl)cc1", "Potency": "3.43 µM (active)"}, {"smiles": "COc1ccccc1NC(=O)c1cc(-c2ccc(C)c(C)c2)nc2ccccc12", "Potency": "10.9 µM (active)"}, {"smiles": "O=S(=O)(Nc1nc(CN2CCOCC2)nc2sc3c(c12)CCC3)c1ccc2c(c1)OCCO2", "activity change, negative = inhibition": "-17.9% (inactive)"}, {"smiles": "Cc1ccc(-c2cc(C(=O)NCc3ccccc3)c3ccccc3n2)cc1C", "Potency": "13.7 µM (active)"}, {"smiles": "Cc1ccc(S(=O)(=O)Nc2cc(F)c(F)cc2C(=O)Nc2nc(-c3ccccc3)cs2)cc1", "Potency": "0.863 µM (active)"}, {"smiles": "Cc1noc(C)c1S(=O)(=O)Nc1cnccc1C(=O)Nc1nc(-c2ccccc2)cs1", "Potency": "6.85 µM (active)"}, {"smiles": "Cc1ccc(-c2cc(C(=O)N3CCCCC3)c3ccccc3n2)cc1C", "Potency": "24.3 µM (active)"}]}]}
